Only some compounds are listed: those with a hit (about 2.4% of all), similar ones and a draw of the others.
D2 PAM-1 – positive allosteric modulators of human D2 dopamine receptor; P14416; HEK293 T-REx D2, calcium flux, EC20 dopamine potentiation; potentiation, % at 10 µM; hit rate 0.34% among 340,000; AID 485347;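 active = potentiation over 3 SD above the plate norm, cut at about 30% in these data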; note: 0% is about no effect
Target sequence (P14416 whole entry, looked up): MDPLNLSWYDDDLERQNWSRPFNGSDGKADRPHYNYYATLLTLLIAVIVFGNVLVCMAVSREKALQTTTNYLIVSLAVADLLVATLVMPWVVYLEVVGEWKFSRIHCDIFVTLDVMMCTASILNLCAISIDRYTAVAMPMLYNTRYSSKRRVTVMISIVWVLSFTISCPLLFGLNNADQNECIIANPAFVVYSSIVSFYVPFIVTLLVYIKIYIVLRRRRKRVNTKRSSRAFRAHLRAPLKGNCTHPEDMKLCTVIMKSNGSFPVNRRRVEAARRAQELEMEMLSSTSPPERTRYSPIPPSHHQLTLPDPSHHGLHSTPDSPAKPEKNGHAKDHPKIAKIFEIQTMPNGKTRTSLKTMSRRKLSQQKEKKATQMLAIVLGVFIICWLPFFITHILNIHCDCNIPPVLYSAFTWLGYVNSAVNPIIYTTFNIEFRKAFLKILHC
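Potentiation of an EC20 dopamine calcium response measured kinetically over 180 s, after a preceding 180 s compound-only read flagging agonists. Cells: inducible Hek293 Trex D2 line, 4000/well, cultured overnight at 30 C before dye loading.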
D2 ag-1 – activates the human D2 dopamine receptor; HEK293 T-REx D2 cells, calcium flux agonist mode; AID 485358; P14416; hit rate 0.53% among 340,000; activation, % at 2 µM;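 active = activation over 3 SD above normal in the single-dose calcium agonist read, cut at about 30% in these data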; note: 0% is about no effect
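Agonism scored from kinetic calcium signal (1 read/sec, 180 s) following compound pin transfer, after a 10 s baseline. Cells: HEK293 Trex line expressing inducible D2 receptor coupled to calcium, dye-loaded after overnight culture at 30 C.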
D2 ag-2 – agonists of human D2 dopamine receptor (beta-arrestin). P14416. DiscoveRx PathHunter D2 beta-arrestin, luminescence, 90 min; 100% = 57 uM dopamine signal. activation, % (concentration not given with the values). hit rate 0.084% among 360,000; in the data active = activation above about 40%; inconclusive = between about 15% and that limit
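DiscoveRx PathHunter D2 beta-arrestin cells (2,100/well) attached overnight, then compound-stimulated 90 min at 37 C in HBSS/10 mM HEPES/0.1% Tween-20 buffer; beta-galactosidase complementation read by luminescence after 1 h at ambient temperature. Dopamine 57 uM final (EC100) as control.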
D2 PAM-2 – human D2 receptor positive allosteric modulation; P14416; DiscoveRx D2 beta-arrestin cells, luminescence, 90 min; 100% = 57 uM dopamine signal; potentiation, % (concentration not given with the values); hit rate 0.23% among 360,000; AID 624464; in the data active = potentiation above about 50%; inconclusive = mostly about 30% to 49%
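PathHunter beta-arrestin assay in DiscoveRx D2 cells. Compounds were added with an EC20 of dopamine (50 nM final) for 90 min at 37 deg C. Luminescence was read 1 h after detection reagent, with 57 uM dopamine as the EC100 control.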
D2 antagonist – D2 dopamine receptor (human) antagonism. AID 485344. inhibition, % at 10 µM. P14416. HEK293 TREx D2 cells, calcium flux, dopamine EC80. hit rate 2% among 340,000; in the data active = inhibition above about 30%; inactive = below that, where a call was filed; note: 0% is about no effect
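Overnight-induced (tetracycline, 30 C) HEK293 T-REx cells carrying force-coupled D2 receive a no-wash calcium dye, then compound, then EC80 dopamine at 180 s; signals are read kinetically throughout.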
Starred values were filed as active, the others as inactive; ? = inconclusive; / = no result shown.

SMILES | D2 PAM-1 | D2 ag-1 | D2 ag-2 | D2 PAM-2 | D2 antagonist
COc1ccc(CNCC(O)COc2cccc3c2OC(C)(C)C3)cc1 (stereo unspecified) | -32 | 0 | -5 | -46 | 44*
COC(=O)C1CCN(S(=O)(=O)c2ccc(NC(C)=O)cc2)CC1 | 2 | 1 | -4 | -19 | -17
CS(=O)(=O)N1CCc2cc(C(=O)NCc3ccccc3)ccc21 | -7 | 0 | / | / | /
Cc1ccc(CNc2ncnc3cc(Cl)ccc23)cc1 | -13 | 1 | 4 | -10 | 10
CCOc1ccccc1C(=O)NC(C(=O)Nc1cccc(S(N)(=O)=O)c1)C(C)C (stereo unspecified) | -4 | 0 | -2 | -16 | 33*
CN1/C(=C\C=C(/C#N)C(=O)Nc2ccccc2F)C(C)(C)c2ccccc21 | -5 | 62* | -4 | -3 | 4
COc1ccc(OCc2nnc(SCC(=O)Nc3cccc(Cl)c3)o2)cc1 | -3 | 0 | -4 | -1 | 43*
COc1ccc(-c2noc(CNC(=O)c3ccco3)n2)cc1 | 6 | 1 | / | / | /
N=c1c(S(=O)(=O)c2ccccc2)cc2c(=O)n3ccccc3nc2n1Cc1cccnc1 | -8 | 0 | -5 | -67 | 44*
O=c1c2ccccc2[nH]c(=S)n1CCCN1CCC(Cc2ccccc2)CC1 | -28 | -2 | 1 | -24 | 82*
N#CCCSc1ncnc2c1oc1ccccc12 | 5 | 0 | -2 | -16 | 36*
CCCn1c(SCC(=O)Nc2nnc(CC)s2)nnc1-c1ccco1 | 38* | 0 | -1 | 29 | 7
COc1ccc(N2CCN(C(=O)c3cc(-c4ccc(C)c(F)c4)on3)CC2)cc1 | 5 | -2 | / | / | /
N#CC1=C(N)N2C(=C(C#N)C1c1ccc(Br)cc1)Nc1ccccc12 (stereo unspecified) | 2 | 9 | -4 | 2 | 0
CCCN1C(=O)/C(=C/c2c(N3CCNC(=O)C3CC(=O)OC)nc3c(C)cccn3c2=O)SC1=S (stereo unspecified) | -12 | 55* | / | / | 43*
Cc1ccc(C)c(OCCC(=O)NNC(=O)c2ccncc2)c1 | 0 | -1 | -2 | -15 | 43*
C/C=C\C(=O)Nc1cccc(C2=NOC3(C2)C[C@@H](C(N)=O)N(C(=O)C2(C)CC2)C3)c1 (stereo partly specified) | 11 | -1 | -2 | -7 | 34*
O=c1cc(-c2c(F)c(F)c(F)c(F)c2F)oc2c(F)c(F)c(F)c(F)c12 | -12 | 18 | / | / | 56*
COC(=O)c1ccccc1NC(=O)c1ccc2c(c1)CCN2S(=O)(=O)c1ccc(Cl)cc1 | 1 | 0 | / | / | /
O=C1[C@@H](Oc2ccccc2)[C@@H](c2cnc3ccccc3c2)N1c1ccccc1 | / | / | 1 | / | /
CC(=O)c1sc(N/N=C\c2cccc(Br)c2)nc1C | 7 | 2 | ? | 92* | -19
O=C(NCc1ccccc1CN1CCCC1)c1ccc(Cl)c(S(=O)(=O)N2CCCC2)c1 | -26 | 0 | -2 | -32 | 33*
COc1ccc(OC)c(C(=O)NC(CC(N)=O)c2ccc(N3CCN(c4ccccn4)CC3)c([N+](=O)[O-])c2)c1 (stereo unspecified) | -1 | -1 | 2 | -9 | 32*
COC(=O)c1ccc(OC)c(CN2C(=O)N(c3ccc(C(C)=O)cc3)S(=O)(=O)c3ccccc32)c1 | -1 | -1 | / | / | /
COc1ccccc1NC(=O)N1CCN(c2ccccc2F)CC1 | / | / | -1 | -12 | /
CC(NCC(O)c1ccc([N+](=O)[O-])cc1)C12CC3CC(CC(C3)C1)C2 (stereo unspecified) | 20 | 0 | -7 | -7 | 38*
CC1=CS(=O)(=O)CC1Sc1nc2ccccc2[nH]1 (stereo unspecified) | -7 | 0 | -1 | 4 | 38*
COC(=O)c1ccc2c(c1)NC(=O)C(N1CCOCC1)S2 (stereo unspecified) | -6 | -1 | 2 | 2 | -1
COc1ccc(N2CCN(c3ccc(-c4nc(-c5cccc(C)c5)no4)cc3[N+](=O)[O-])CC2)cc1 | 0 | / | / | / | /

Bioassay records as filed in PubChem.
